Assay results taken from PubChem BioAssay (NCATS).
Values joined by “and” are separate entries in the source; they are usually repeats but may differ in a detail not shown here. Equal values may be shown once. Records with an inconclusive call do not appear. Entries that show only a call come without a potency. Values without a mark were called inactive. Active and inactive are the calls of the source. Calls come from the whole dose curve; as a rule, active = well fitted curve in the direction sought with a large enough effect; inconclusive = small, poorly fitted or top-dose-only effect, or another doubt; inactive = no such curve, though single readings can be large; an effect the other way counts as inactive or inconclusive.

How the values were obtained:
[1] = biological target: Cellular tumor antigen p53 (Homo sapiens) (UniProt P04637); assay: Primary qHTS for small molecule compounds that upregulate eGFP-tagged delta133p53alpha (in N-terminal) cells. (AID 2060322); details: NCI-H358 eGFP-delta133p53alpha fluorescence, 24 h; activation: stronger effect = higher value; note: nearly all actives have a fitted effect of over 75% in size; note: potency is the fitted concentration of half-maximal effect; for activation: series mostly up to about 56 µM
Cellular tumor antigen p53 (Homo sapiens), sequence (P04637 whole entry, looked up): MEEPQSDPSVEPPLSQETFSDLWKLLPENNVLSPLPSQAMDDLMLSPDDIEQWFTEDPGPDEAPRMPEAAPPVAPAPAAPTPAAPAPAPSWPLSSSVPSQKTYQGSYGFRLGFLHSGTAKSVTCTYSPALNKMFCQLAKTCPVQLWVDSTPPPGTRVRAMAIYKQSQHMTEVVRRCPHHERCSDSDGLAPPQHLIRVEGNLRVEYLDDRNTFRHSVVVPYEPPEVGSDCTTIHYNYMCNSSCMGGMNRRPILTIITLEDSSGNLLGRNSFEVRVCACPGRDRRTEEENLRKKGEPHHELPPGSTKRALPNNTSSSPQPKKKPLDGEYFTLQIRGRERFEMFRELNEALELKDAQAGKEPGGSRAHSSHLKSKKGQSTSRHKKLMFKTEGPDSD
Method in brief: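 NCI-H358 cells pre-induced 24 h with 10 ng/ml doxycycline to express N-terminal eGFP-delta133p53alpha, then dosed 24 h at 37C without doxycycline; fixed, Hoechst-stained, GFP intensity by laser scanning cytometry, normalized to DMSO (0%) and 57.5 uM 5-azacytidine (100%).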

[2] = biological target: Aldehyde dehydrogenase, mitochondrial (Homo sapiens) (UniProt P05091); assay: qHTS for Inhibitors of the Aldehyde Dehydrogenase Family (ALDH2) Primary screen (AID 2061308); note: nearly all actives have a fitted effect of over 55% in size; note: potency is the fitted concentration of half-maximal effect
[3] = biological target: Retinaldehyde dehydrogenase 3 (Homo sapiens) (UniProt P47895); assay: qHTS for Inhibitors of the Aldehyde Dehydrogenase Family (ALDH1A3) Confirmatory screens (AID 2061311); note: nearly all actives have a fitted effect of over 60% in size; note: potency is the fitted concentration of half-maximal effect
[4] = biological target: Retinaldehyde dehydrogenase 3 (Homo sapiens) (UniProt P47895); assay: qHTS for Inhibitors of the Aldehyde Dehydrogenase Family (ALDH1A3) Validation screen (AID 2061312); note: nearly all actives have a fitted effect of over 45% in size; note: potency is the fitted concentration of half-maximal effect
[5] = biological target: Retinaldehyde dehydrogenase 3 (Homo sapiens) (UniProt P47895); assay: qHTS for Inhibitors of the Aldehyde Dehydrogenase Family (ALDH1A3) Primary screen (AID 2061315); note: potency is the fitted concentration of half-maximal effect
[6] = biological target: Retinal dehydrogenase 2 (Homo sapiens) (UniProt O94788); assay: qHTS for Inhibitors of the Aldehyde Dehydrogenase Family (ALDH1A2) Confirmation screens (AID 2061314); note: nearly all actives have a fitted effect of over 65% in size; note: potency is the fitted concentration of half-maximal effect
[7] = biological target: Aldehyde dehydrogenase 1A1 (Homo sapiens) (UniProt P00352); assay: qHTS for Inhibitors of the Aldehyde Dehydrogenase Family (ALDH1A1) Confirmatory screens (AID 2061316); note: nearly all actives have a fitted effect of over 65% in size; note: potency is the fitted concentration of half-maximal effect
[8] = BET inhibitor-based combinations targeting novel dependencies in MECOM-rearranged (r) AML: SET-2 cell line (AID 2202231); details: SET-2 AML cells viability, CellTiter-Glo luminescence, 48 h; viability: stronger effect = lower value, series mostly up to about 46 µM; note: nearly all actives have a fitted effect of over 35% in size
Method in brief: (§1)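 AML cell lines seeded at 500 cells/well, treated with 11-point dose curves for 48 h. Viability by CellTiter-Glo luminescence, normalised to DMSO and empty wells; activity expressed as AUC and per-cell-line Z-transformed AUC.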

[9] = BET inhibitor-based combinations targeting novel dependencies in MECOM-rearranged (r) AML: UCSD-AML1 cell line (AID 2202235); note: series mostly up to about 46 µM; nearly all actives have a fitted effect of over 40% in size
Method in brief: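 Cells at 500/well were exposed for 48 hr to MIPE v5.0 drugs as 11-point dose curves. Viability was read by CellTiter-Glo luminescence and normalized to DMSO and empty-well controls. Activity was expressed as AUC and per-cell-line Z-AUC.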

[10] = BET inhibitor-based combinations targeting novel dependencies in MECOM-rearranged (r) AML: AML-191 cell line (AID 2202236; note: nearly all actives have a fitted effect of over 35% in size)
Method in brief: as §1

COc1ncc(Nc2ncc([C@@H](C)N3CCN(S(C)(=O)=O)CC3)cc2-c2nc(C)nc(N)n2)cc1F
activation [1]: 21%
Potency [2]: inactive
Potency [3]: 10 µM (active)
Potency [4]: inactive
Potency [5]: inactive

C[C@H](NCc1ccc(OCc2ccccc2F)cc1)C(N)=O
activation [1]: 11.5%
Potency [2]: inactive

O=[N+]([O-])c1ccc(-[n+]2nc(-c3ccccc3)nn2-c2ccc(I)cc2)cc1
activation [1]: -2.39%
Potency [2]: inactive
Potency [3]: 11.3 µM (active)
Potency [4]: 17.8 µM (active)

Cc1ccc(C(=O)Nc2noc3ccccc23)cc1
activation [1]: -1%
Potency [2]: inactive
Potency [3]: 1.27 µM (active)
Potency [6]: inactive
Potency [5]: 5.01 µM (active)
Potency [7]: inactive

Fc1ccc2nc(CCC#Cc3ccccn3)cn2c1
activation [1]: 2.68%
Potency [2]: inactive

COc1cc(/C=C/CO[C@@H]2O[C@H](CO)[C@@H](O)[C@H](O)[C@H]2O)cc(OC)c1O[C@@H]1O[C@H](CO)[C@@H](O)[C@H](O)[C@H]1O
activation [1]: 0.893%
Potency [2]: inactive

O=C(NO)c1ccc(CC(=O)N(CCO)c2ccccc2)cc1
activation [1]: -8.59% and 7.82%
Potency [2]: inactive

CC1(C)OC(=O)CC(O)C2(C)C1CC(=O)C1(C)C2C(O)CC2(C)C(c3ccoc3)OC(=O)C3OC321 (configuration not stated)
activation [1]: -23.7%
Potency [2]: inactive

CCCC/C=C\CCCCCc1cc(=O)c2ccccc2n1C
activation [1]: -0.893%
Potency [2]: 8.91 µM (active)
Potency [3]: inactive
Potency [6]: 6.97 µM (active)
Potency [5]: inactive

COc1c2cc(c(O[C@@H]3O[C@H](CO)[C@@H](O)[C@H](O)[C@H]3O)c1OC)CCCCC(O)CCc1ccc(O)c-2c1 (some centres not stated)
activation [1]: 8.93%
Potency [2]: inactive

CN(C)CCCCCCNC(=O)c1cccc(-c2cc(O)c3ncccc3c2)c1
activation [1]: 0.333%
Potency [2]: inactive
Potency [3]: 8.96 µM (active)
Potency [6]: inactive

CNC(=S)NS(=O)(=O)c1cc(CCNC(=O)c2cc(Cl)ccc2OC)ccc1OC
activation [1]: -6.68%
Potency [2]: inactive
Potency [3]: inactive
Potency [4]: inactive
Potency [6]: inactive
Potency [5]: inactive
Potency [7]: 11.3 µM (active)

CC1(C)CCC[C@@]2(C)[C@H]1[C@H](O)C=C1COC(=O)[C@@]12O
activation [1]: -4.58%
Potency [2]: inactive

COc1cc2nc(N3CCN(C)CC3)nc(NC3CCN(Cc4ccccc4)CC3)c2cc1OC
activation [1]: 2.33%
Potency [2]: inactive

COc1ccc(C2COc3cc(O)ccc3C2)c(O)c1OC (configuration not stated)
activation [1]: -2.29%
Potency [2]: inactive

O=C(/C=C/N1C[C@@H]2C[C@@H]1CN2c1ccccn1)c1ccccc1O
activation [1]: -4.33%
Potency [2]: inactive

C=C1CC2OC(=O)C(=C)C2C(O)/C=C(\C)CCC1O (configuration not stated)
Potency [1]: 26.9 µM (active)
Potency [2]: inactive

C/C(=C\CC/C(C)=C/CC[C@]1(C)CCc2cc(O)cc(C)c2O1)CC/C=C(\C)C(=O)O
activation [1]: -5.36%
Potency [2]: inactive
Potency [3]: inactive
Potency [6]: inactive
Potency [5]: inactive

COc1ccc(CC2C(=O)NC(C)C(=O)N(C)C3Cc4ccc(cc4)Oc4cc(ccc4OC4OC(CO)C(O)C(O)C4O)CC(C(=O)NC(C)C(=O)NC(C)C(=O)N2C)N(C)C3=O)cc1 (configuration not stated)
Potency [1]: 5.09 µM (active)
Potency [2]: inactive
Potency [3]: 4.78 µM (active)

COc1cc(O)cc(O[C@@H]2O[C@H](CO)[C@@H](O[C@@H]3OC[C@](O)(CO)[C@H]3O)[C@H](O)[C@H]2O)c1OC
activation [1]: -14.5%
Potency [2]: inactive

CC1=CC(=O)CC(C)(C)C1(O)CCC(C)O (configuration not stated)
activation [1]: 0.893%
Potency [2]: inactive

CC/C=C\C(O)C(O)C1=C(C)C(=O)C2(O1)C(=O)NC(OC)(C(=O)c1ccccc1)C2O (configuration not stated)
activation [1]: 0.763%
Potency [2]: inactive

Nc1nc2c(cnn2CCCc2ccc(O)cc2)c2nc(-c3ccco3)nn12
activation [1]: -11%
Potency [2]: inactive

CC(NCc1ccc(OCc2cccc(F)c2)cc1)C(N)=O (configuration not stated)
activation [1]: -7.16%
Potency [2]: inactive

OC[C@H]1O[C@@H](Oc2cc(O)cc(-c3cc4ccc(O)cc4o3)c2)[C@H](O)[C@@H](O)[C@@H]1O
activation [1]: 13.4%
Potency [2]: inactive
Potency [3]: 12.3 µM (active)

COC(=O)C1=COC(O[C@@H]2O[C@H](CO[C@@H]3O[C@H](COC(=O)/C=C\c4ccc(O)cc4)[C@@H](O)[C@H](O)[C@H]3O)[C@@H](O)[C@H](O)[C@H]2O)C2C(CO)=CCC12 (some centres not stated)
activation [1]: 33%
Potency [2]: inactive

O=C(OC[C@@]1(O)CO[C@@H](O[C@H]2[C@H](Oc3ccc(O)cc3)O[C@H](CO)[C@@H](O)[C@@H]2O)[C@@H]1O)c1ccc(O)cc1
activation [1]: -19.1%
Potency [2]: inactive

O=C(/C=C/c1ccc(O)c(O)c1)OCc1ccccc1O[C@@H]1O[C@H](CO)[C@@H](O)[C@H](O)[C@H]1O
activation [1]: 8.4%
Potency [2]: inactive

COc1cc(C(=O)OC[C@H]2O[C@@H](OC(C)(C)C(=O)O)[C@H](O)[C@@H](O)[C@@H]2O)cc(OC)c1O
activation [1]: -29.5%
Potency [2]: inactive

OCCc1ccc(O[C@@H]2O[C@H](CO)[C@@H](O)[C@H](O)[C@H]2O)c(O)c1
activation [1]: 8.93%
Potency [2]: inactive

O=C(/C=C/c1ccc(O)cc1)O[C@H]1[C@@H]2C=CO[C@@H](O[C@@H]3O[C@H](CO)[C@@H](O)[C@H](O)[C@H]3O)[C@@H]2[C@@]2(CO)O[C@@H]12
activation [1]: -7.63%
Potency [2]: inactive

COc1cc(/C=C/C(=O)O[C@H]2[C@H](O)[C@@H](CO)O[C@@]2(CO)O[C@H]2O[C@H](CO)[C@@H](O)[C@H](O)[C@H]2O)ccc1O
activation [1]: 16%
Potency [2]: inactive

O=C(/C=C/c1ccc(O)c(O)c1)OC[C@H]1O[C@@H](OC2CCCCC2O)[C@H](O)[C@@H](O)[C@@H]1O (some centres not stated)
activation [1]: -3.05%
Potency [2]: inactive

C[C@@H](OC(=O)/C=C/c1ccc(O)cc1)C1=C[C@]2(C=C[C@@H]3C(C(=O)O)=CO[C@@H](O[C@@H]4O[C@H](CO[C@@H]5O[C@H](CO)[C@@H](O)[C@H](O)[C@H]5O)[C@@H](O)[C@H](O)[C@H]4O)[C@@H]32)OC1=O
activation [1]: -5.34%
Potency [2]: inactive

CN(CCCNC(=O)c1ccc2nc3c(c(Cl)c2c1)CCCC3)Cc1ccccc1
activation [1]: 20.5%
Potency [2]: inactive
Potency [3]: 8.96 µM (active)
Potency [4]: inactive
Potency [6]: 7.12 µM (active)
Potency [5]: inactive
Potency [7]: 8.96 µM (active)

CC(C)(Oc1ccc(-c2nc3cc(Cl)ccc3s2)cc1)C(=O)O
activation [1]: -19.6%
Potency [2]: inactive
Potency [3]: 12.6 µM (active)
Potency [4]: 31.6 µM (active)
Potency [5]: 11.2 µM (active)

COc1cc(C(=O)OC[C@H]2O[C@@H](Oc3ccccc3/C=C/C(=O)O)[C@H](O)[C@@H](O)[C@@H]2O)cc(OC)c1OC
activation [1]: 1.53%
Potency [2]: inactive
Potency [3]: 9.79 µM (active)

Cc1nn(C)c2c1C(c1ccc(C(F)(F)F)cc1)C(C#N)=C(N)O2 (configuration not stated)
activation [1]: -5.25% and 36.9%
Potency [2]: inactive
Potency [3]: inactive
Potency [4]: 6.31 µM (active)
viability [8]: 87.6%
Potency [9]: inactive
Potency [10]: inactive

C=C1CCC2[C@](C)(CO)CCC[C@@]2(C)[C@@H]1CCC1=CCOC1=O (some centres not stated)
activation [1]: -7.14%
Potency [2]: inactive

C[C@@H]1O[C@@H](O[C@H]2[C@H](O)[C@@H](O)[C@H](OC(=O)[C@]34CCC(C)(C)C[C@H]3C3=CCC5[C@@]6(C)CC[C@H](O[C@@H]7O[C@H](C(=O)O)[C@@H](O)[C@H](O)[C@H]7O)C(C)(C)C6CC[C@@]5(C)[C@]3(C)CC4)O[C@@H]2CO)[C@H](O)[C@H](O)[C@H]1O (some centres not stated)
activation [1]: -9.16%
Potency [2]: inactive

Cc1cc(C)nc(NS(=O)(=O)c2ccc(NC(=S)NC(=O)COc3ccc(Br)cc3Cl)cc2)n1
activation [1]: -6.21%
Potency [2]: inactive
Potency [4]: inactive
Potency [5]: inactive
